From PubChem BioAssay AID1259421 (Broad Institute, 2018)
“And” between values parts separate entries of the source, which are not always exact repeats. Equal entries are not always repeated. The campaign covered roughly 6,400 compounds. About 610 (9.5%) were called active. Shown is part of a subset that was picked to be rich in actives. A number with no mark means an inactive call. Rule as the data show it: active = activity change below about -70%; inconclusive = no clear call, values can overlap the other calls; inactive = above that. Where a SMILES comes first, the peptide text is derived from it.

Experiment: T. gondii ME49Luc in HeLa cells, luciferase assay, 72 h, no IFN-y (AID 1259421)
Details: hits give low values, concentration not given here

Row | Compound | activity change, negative = inhibition
1 | OCCN1CCN(CCCN2c3ccccc3Sc3ccc(Cl)cc32)CC1 | -81% (active)
2 | CCNC(=O)[C@H]1O[C@@H](n2cnc3c(N)nc(NCCc4ccc(CCC(=O)O)cc4)nc32)[C@@H](O)[C@@H]1O | 9.76%
3 | COc1cc(Nc2c(C#N)cnc3cc(OCCCN4CCN(C)CC4)c(OC)cc23)c(Cl)cc1Cl | -79.2% (active) and -77.5% (active)
4 | O=C(O)[C@H]1CN(C/C=C/P(=O)(O)O)CCN1 | -6.53%
5 | CC(=O)OC1CCC2C3CCc4cc(O)ccc4C3CCC12C (stereo not drawn) | 1.9%
6 | O=C1C=CC(=O)C2=C1C1c3ccccc3C2c2ccccc21 | -2.66%
7 | Cc1cc(O)c(C=O)c2c1C(=O)Oc1c(C)c(O)c3c(c1O2)C(O)OC3=O (stereo not drawn) | -75.6% (active)
8 | Nc1nc(-c2ccc(Cl)c(Cl)c2)c(-c2ccncc2)s1 | -9.5%
9 | Cc1nc(N)sc1-c1ccnc(Nc2ccc(N3CCOCC3)cc2)n1 | -80.3% (active)
10 | CCOC(=O)[C@H]1O[C@@H]1C(=O)N[C@@H](CC(C)C)C(=O)NCCC(C)C | 12.9% and 2.41%
11 | O=C(c1ccc(F)cc1)C1CCN(CCCCc2ccccc2)CC1 | 3.6% and 8.67%
12 | Nc1ncnc2c1C(=O)N(c1ccc(C3CCC(CC(=O)O)CC3)cc1)CCO2 (stereo not drawn) | 6.2%
13 | C#C[C@]1(O)CC[C@@H]2C3[C@H](C)CC4=C(CCC(=O)C4)[C@H]3CC[C@@]21C (stereo partly drawn) | 5.27%
14 | O=C(O)c1ccc(NC(=O)[C@H](Cc2ccc(O)cc2)NC(=O)c2ccccc2)cc1 | 10.1%
15 | COc1c(C)c2c(c(O)c1C/C=C(/C)CCC(=O)O)C(=O)OC2 | -79.6% (active)
16 | O=C1C(c2c(O)[nH]c3ccccc23)=Nc2ccccc21 | -5.14%
17 | CN(C)C(=O)c1ccc(S(=O)(=O)c2ccc(NC(=O)C(C)(O)C(F)(F)F)c(Cl)c2)cc1 (stereo not drawn) | -6.06%
18 | COc1cc2nccc(Oc3ccc(NC(=O)C4(C(=O)Nc5ccc(F)cc5)CC4)cc3)c2cc1OC | -93.3% (active)
19 | CCCNC(=O)Nc1ccc(Oc2ncnc3cc(OC)c(OC)cc23)cc1Cl | 6.99%

Row | Compound | activity change, negative = inhibition
20 | C[C@]12CCc3occc3C1CC[C@@]13C[C@@H](CCC12)[C@@](O)(CO)C3 (stereo partly drawn) | -13.6%
21 | CCOC(=O)[C@H](CCc1ccccc1)N[C@@H](C)C(=O)N(CC(=O)O)C1Cc2ccccc2C1 | 7.2%
22 | OC(c1ccccc1)(c1ccccc1)C12CC[N+](CCOCc3ccccc3)(CC1)CC2 | 13.9%
23 | CS(=O)(=O)c1ccc(C(O)[C@H](CF)NC(=O)C(Cl)Cl)cc1 (stereo partly drawn) | -54.7% and -27.8%
24 | CCOC(=O)c1c(C)[nH]c2ccc3c(c12)CN1CCc2cc(OC)ccc2C1O3 (stereo not drawn) | 5.91%
25 | Nc1cc(Nc2ccc(S(N)(=O)=O)cc2)ncn1 | 14.5%
26 | COc1ccc2[nH]c(I)c(CCNC(C)=O)c2c1 | 14.7% and -1.11%
27 | CO[C@H]1C[C@H](O[C@H]2[C@H](C)[C@@H](OC3O[C@H](C)C[C@H](N(C)C)[C@H]3OC(C)=O)[C@@H](C)C[C@]3(CO3)C(=O)[C@H](C)[C@@H](OC(C)=O)[C@@H](C)[C@@H](C)OC(=O)[C@@H]2C)O[C@@H](C)[C@@H]1OC(C)=O (stereo partly drawn) | 5.2%
28 | COC(=O)[C@H](Cc1ccccc1)NC(=O)[C@@H](N)CC(=O)O (H-Asp-Phe-OMe) | 0.919%
29 | Oc1ccc(-c2nc3cc(O)cc(Br)c3o2)cc1 | -55.9%
30 | O=C(C[C@H]1NCCC[C@@H]1O)Cn1cnc2cc(Br)c(Cl)cc2c1=O | -86% (active)
31 | O=Nc1c(-c2c(O)[nH]c3ccccc23)[nH]c2ccccc12 | -74.5% (active)
32 | CCCCc1nc2cc(/C=C/C(=O)NO)ccc2n1CCN(CC)CC | -75.3% (active) and -94% (active)
33 | CCCOc1ccc2nc(NC(=O)OC)sc2c1 | 106%
34 | CC(C)(C)NCC(O)COc1ccc(NC(=O)NC2CCCCC2)cc1 (stereo not drawn) | 3.16%
35 | C=C1C[C@]23C[C@@]1(O)CC[C@H]2[C@@]12C=C[C@H](O)[C@@](C)(C(=O)O1)[C@H]2[C@@H]3C(=O)O | 13.1%
36 | CCCS(=O)(=O)Nc1ccc(F)c(C(=O)c2c[nH]c3ncc(Cl)cc23)c1F | -26.4%
37 | NC(CC(=O)Nc1ccc(Oc2cc(F)c(F)cc2Br)cc1)C(=O)O (stereo not drawn) | 0.0757%
38 | CC(=O)[C@H]1CCC2C3C[C@H](C)C4=CC(=O)CC[C@]4(C)C3[C@@H](O)C[C@@]21C (stereo partly drawn) | -2.39%
